High-throughput results deposited in PubChem BioAssay by several laboratories.
Shown are actives, neighbours in structure and some others; about 2.4% of the full set was active somewhere.
Pf gamet viab – late stage P. falciparum gametocyte viability inhibitors, primary screen, ATP luminescence, HTS | P. falciparum stage V gametocytes, 24 h | inhibition, % at 10.9 µM | hit rate 0.065% among 150,000;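 active = inhibition above the mean plus 3 SD of compounds within the control limits, set per campaign, cut at about 38% in these data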;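 also: 0% = DMSO wells and 100% = medium only without gametocytes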
MEKK2 mut-MEK5 – MEK5 binding signal on mutant MEKK2 PB1, primary screen, biochemical, multiplex bead flow cytometry, Alexa488-MEK5; Alexa488-MEK5 binding to MEKK2 mutant; percent response, % at 10 µM; hit rate 0.35% among 290,000; in the data active = percent response above about 24%, passing the limit was not always enough
MEKK3 PB1 HTS – modulators of MEKK3-MEK5 PB1 binding, primary screen, biochemical, wildtype MEKK3, multiplex bead flow cytometry, Alexa488-MEK5. Mitogen-activated protein kinase kinase kinase 3 (Homo sapiens), Q99759. bead-based flow cytometry, Alexa488-MEK5 binding to MEKK3; actives lie on both sides; 0 = blocked by unlabeled MEK5, 100 = vehicle. binding response (% of control), % at 10 µM. hit rate 1.4% among 290,000. AID 1529, 2009;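 active = binding response more than 3 SD above or below the average of its plate-row segment, actives on both sides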;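 also: Alexa488 bead fluorescence after subtracting the streptavidin-only scavenger bead signal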
Target sequence (Q99759 whole entry, looked up): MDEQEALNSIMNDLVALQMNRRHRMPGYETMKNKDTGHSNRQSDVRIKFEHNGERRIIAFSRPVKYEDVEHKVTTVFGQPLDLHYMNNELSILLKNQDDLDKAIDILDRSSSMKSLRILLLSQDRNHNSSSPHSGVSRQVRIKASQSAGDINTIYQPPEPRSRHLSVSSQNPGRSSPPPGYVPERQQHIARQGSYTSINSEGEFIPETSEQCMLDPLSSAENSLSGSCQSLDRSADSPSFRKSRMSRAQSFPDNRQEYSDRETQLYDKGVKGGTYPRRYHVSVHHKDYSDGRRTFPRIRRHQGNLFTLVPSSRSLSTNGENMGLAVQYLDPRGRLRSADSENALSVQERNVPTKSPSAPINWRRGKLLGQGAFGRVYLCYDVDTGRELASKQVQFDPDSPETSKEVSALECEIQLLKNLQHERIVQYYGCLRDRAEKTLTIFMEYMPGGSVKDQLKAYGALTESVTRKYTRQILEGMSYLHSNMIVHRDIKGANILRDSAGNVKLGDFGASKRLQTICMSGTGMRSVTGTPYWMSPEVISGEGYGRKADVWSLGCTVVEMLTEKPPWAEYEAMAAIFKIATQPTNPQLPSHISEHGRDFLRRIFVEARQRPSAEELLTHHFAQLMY
Arbovirus inh – antivirals against arbovirus infection, primary screen, cell-based, full library, 10K replicate subset. arbovirus infection cell-based antiviral screen. AID 1251, 2008. hit rate 0.37% among 200,000. inhibition, % at 10 µM; in the data active = inhibition above about 30%
MEKK2 WT-MEK5 – modulators of MEK5 binding to wildtype MEKK2, primary screen, biochemical, multiplex bead flow cytometry, Alexa488-MEK5 | Mitogen-activated protein kinase kinase kinase 2 (Homo sapiens), Q9Y2U5 | Alexa488-MEK5 binding to MEKK2 WT; actives lie on both sides | binding response (% of control), % at 10 µM | hit rate 1.1% among 290,000; in the data active = binding response below about 67% or above about 130%
MEKK2wt confirm – modulators of MEK5 binding to wildtype MEKK2, confirmation, biochemical, single concentration, multiplex bead flow cytometry. shares compounds with MEKK3 PB1 HTS. Alexa488-MEK5 binding to MEKK2 WT; actives lie on both sides. binding response (% of control), % at 10 µM. hit rate 2.4% among 5,900; in the data active = binding response below about 16% or above about 210%; inactive = in between
MEKK2mut confirm – mutant MEKK2 PB1-MEK5 binding signal retest – biochemical, single concentration, multiplex bead flow cytometry, confirmation | shares compounds with MEKK3 PB1 HTS | Alexa488-MEK5 binding to MEKK2 mutant | percent response, % at 10 µM | hit rate 2% among 5,900 | AID 1893, 2009; in the data active = percent response mostly above about 71%, no sharp cut-off; inactive = mostly below about 38%;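 also: higher means compound restores mutant binding toward wildtype level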
MEKK3-MEK5 inh – MEKK3 wild-type PB1 binding to MEK5, inhibitors, confirmation, biochemical, bead multiplex flow cytometry, single concentration, wildtype; shares compounds with MEKK3 PB1 HTS; Alexa488-MEK5 binding to MEKK3; hits give low values; hit rate 1.8% among 5,900; binding response (% of control), % at 10 µM;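 active = binding response below 72% of control, or above a set upper limit, though filed actives all read lower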;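 also: 100% = DMSO only wells and 0% = binding blocked by excess unlabeled MEK5; lower values mean stronger disruption of MEK5 binding to MEKK3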
The depositor's hits bear a star; [ ] = another dose, or the depositor's remark.

Results for COC(=O)c1cc(CSc2nc3ccccc3[nH]2)oc1C ?
Pf gamet viab: -2; MEKK2 mut-MEK5: -3; MEKK3 PB1 HTS: 97; Arbovirus inh: 9; MEKK2 WT-MEK5: 97

How did CN(C)c1ccc(-c2nnc(-c3ccccc3F)o2)cc1 do in these assays?
Pf gamet viab: 17; MEKK2 mut-MEK5: 26*; MEKK3 PB1 HTS: 104; MEKK2 WT-MEK5: 104; MEKK2wt confirm: 96; MEKK2mut confirm: -5; MEKK3-MEK5 inh: 99

Results for O=C1C2CCCN2c2ccc(S(=O)(=O)N3CCOCC3)cc2N1Cc1ccccc1F (centres undefined) ?
MEKK2 mut-MEK5: 5; MEKK3 PB1 HTS: 113; Arbovirus inh: 18; MEKK2 WT-MEK5: 109

How did CCNC(=S)N(CCc1c(C)[nH]c2ccc(Cl)cc12)Cc1cccnc1 do in these assays?
MEKK2 mut-MEK5: 29*; MEKK3 PB1 HTS: 106; MEKK2 WT-MEK5: 127; MEKK2wt confirm: 118; MEKK2mut confirm: 10; MEKK3-MEK5 inh: 104

How did Cn1c(O)c(N=NC(=O)c2cc(-c3cccs3)nc3ccccc23)c2ccccc21 do in these assays?
Pf gamet viab: 13; MEKK2 mut-MEK5: 1; MEKK3 PB1 HTS: 130*; Arbovirus inh: -20; MEKK2 WT-MEK5: 100; MEKK2wt confirm: 99; MEKK2mut confirm: 0; MEKK3-MEK5 inh: 105

What do the screens show for `COc1cccc(NC(=O)[C@@H](NC(=O)N2CCn3c2nc2ccccc23)C(C)C)c1`?
MEKK2 mut-MEK5: 3; MEKK3 PB1 HTS: 102; MEKK2 WT-MEK5: 101

Results for CC1C(=O)C(C)C(c2cccs2)NC1c1cccs1 (centres undefined) ?
MEKK2 mut-MEK5: 8; MEKK3 PB1 HTS: 127*; Arbovirus inh: -1; MEKK2 WT-MEK5: 124; MEKK2wt confirm: 130; MEKK2mut confirm: 11; MEKK3-MEK5 inh: 104

Results for CCCCNS(=O)(=O)c1ccc2nc(SCC(=O)c3ccccc3OC)[nH]c2c1 ?
MEKK2 mut-MEK5: -39; MEKK3 PB1 HTS: 75*[inhibitor]; Arbovirus inh: 0; MEKK2 WT-MEK5: 66; MEKK2wt confirm: 105; MEKK2mut confirm: 4; MEKK3-MEK5 inh: 109

Results for COc1ccc(C2C(C#N)=C(N)Oc3cc(O)ccc32)cc1Cl (centres undefined) ?
Pf gamet viab: 14; MEKK2 mut-MEK5: 9; MEKK3 PB1 HTS: 108; MEKK2 WT-MEK5: 109

Results for Cn1c(=O)c(NC2CCCCC2)c2c3c(cccc31)C(=O)c1ccccc1-2 ?
Pf gamet viab: 0; MEKK2 mut-MEK5: -20; MEKK3 PB1 HTS: 59; Arbovirus inh: -8; MEKK2 WT-MEK5: 37*[inhibitor]; MEKK2wt confirm: 62; MEKK2mut confirm: -15; MEKK3-MEK5 inh: 93

What do the screens show for `COc1ccc(-c2noc(-c3ccccc3C(=O)Nc3cccnc3)n2)cc1`?
Pf gamet viab: 13; MEKK2 mut-MEK5: 26*; MEKK3 PB1 HTS: 100; Arbovirus inh: -4; MEKK2 WT-MEK5: 98; MEKK2wt confirm: 102; MEKK2mut confirm: 3; MEKK3-MEK5 inh: 107

Results for Oc1ccc(/C=C/c2ccc3ccccc3n2)cc1 ?
Pf gamet viab: 21; MEKK2 mut-MEK5: -6; MEKK3 PB1 HTS: 100; Arbovirus inh: -18; MEKK2 WT-MEK5: 97

How did O=c1cc(C(F)(F)F)[nH]c(=S)n1-c1ccccc1 do in these assays?
MEKK2 mut-MEK5: 7; MEKK3 PB1 HTS: 104; MEKK2 WT-MEK5: 107

Results for Cc1nnc(SCc2nnc(-c3cccs3)o2)s1 ?
Pf gamet viab: 0; MEKK2 mut-MEK5: 4; MEKK3 PB1 HTS: 98; Arbovirus inh: 4; MEKK2 WT-MEK5: 101

How did CN(CCO)C(=O)c1cccc2c1-c1ccccc1C2=O do in these assays?
Pf gamet viab: -12; MEKK2 mut-MEK5: -11; MEKK3 PB1 HTS: 81*[inhibitor]; Arbovirus inh: 2; MEKK2 WT-MEK5: 90; MEKK2wt confirm: 101; MEKK2mut confirm: -1; MEKK3-MEK5 inh: 101

What do the screens show for `CCCN1CCN(CCCNC(=S)Nc2ccc3nc(N4CCN(CC)CC4)cc(C)c3c2)CC1`?
Pf gamet viab: 4; MEKK2 mut-MEK5: 15; MEKK3 PB1 HTS: 109; Arbovirus inh: 4; MEKK2 WT-MEK5: 129

What do the screens show for `Cc1ccccc1-n1c(SCc2c(C)noc2C)nnc1-c1cccnc1`?
MEKK2 mut-MEK5: 30*; MEKK3 PB1 HTS: 101; Arbovirus inh: 3; MEKK2 WT-MEK5: 28*[inhibitor]; MEKK2wt confirm: 109; MEKK2mut confirm: 2; MEKK3-MEK5 inh: 96

What do the screens show for `COc1cc(OC)nc(NC(=O)NS(=O)(=O)c2ccc(F)cc2)n1`?
Pf gamet viab: -14; MEKK2 mut-MEK5: 9; MEKK3 PB1 HTS: 102; Arbovirus inh: 4; MEKK2 WT-MEK5: 100

What do the screens show for `COc1ccc(CNC(=O)CNC(=O)c2cccs2)c(OC)c1`?
MEKK2 mut-MEK5: 1; MEKK3 PB1 HTS: 102; MEKK2 WT-MEK5: 98

What do the screens show for `COCCCN1C(=O)c2ccc(C(=O)OCC(=O)N(C)c3ccccc3)cc2C1=O`?
Pf gamet viab: 2; MEKK2 mut-MEK5: 0; MEKK3 PB1 HTS: 106; Arbovirus inh: 17; MEKK2 WT-MEK5: 102

Results for COc1cc(/C=C/C(=O)CC(=O)/C=C/c2ccc(O)c(OC)c2)ccc1O ?
MEKK2 mut-MEK5: 40*; MEKK3 PB1 HTS: 75; Arbovirus inh: -16; MEKK2 WT-MEK5: 14*; MEKK2wt confirm: 88; MEKK2mut confirm: -6; MEKK3-MEK5 inh: 88

Results for CC(C)CNC(=O)c1ccc(Cl)c(N)c1 ?
MEKK2 mut-MEK5: -1; MEKK3 PB1 HTS: 106; Arbovirus inh: 1; MEKK2 WT-MEK5: 103

Results for CCN1CCN(Cc2ccc(NC(=O)c3ccc(C)c(NC(=O)N4CCNC4=O)c3)cc2C(F)(F)F)CC1 ?
Pf gamet viab: -16; MEKK2 mut-MEK5: 5; MEKK3 PB1 HTS: 107; MEKK2 WT-MEK5: 126

What do the screens show for `COc1ccccc1N1CCN(C(=O)c2ccc3[nH]c4c(c3c2)CCCC4)CC1`?
MEKK2 mut-MEK5: 1; MEKK3 PB1 HTS: 145*; Arbovirus inh: -10; MEKK2 WT-MEK5: 107; MEKK2wt confirm: 97; MEKK2mut confirm: 0; MEKK3-MEK5 inh: 106
